IL1B secr inh – inflammasome signaling inhibition, IL-1 beta readout; THP-1 LPS/ATP IL-1B secretion, AlphaLISA, 16 h; active compounds read low; activity change, % at 57.5 µM; 4.7% of 360,000 active; AID 743279; in the data active means activity change below about -50%; inconclusive means mostly about -30% to -49%
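Secreted IL-1B measured by AlphaLISA bead assay after 16 h compound exposure of THP-1 cells; compounds (final up to 57.5 uM) added 1 h before LPS (250 ng/mL) and ATP (1.25 mM) stimulation; lower signal means less secretion.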
DT40 TDP1 no CPT – qHTS for Inhibitors of human tyrosyl-DNA phosphodiesterase 1 (TDP1): qHTS in cells in absence of CPT | DT40 Tdp1-/- hTDP1 cells, no CPT, ATP luminescence, 48 h | Potency, µM (doses to about 46.2 µM), without a hit: at the top dose activity change, negative = growth inhibition, actives largely listed as inhibitors | 15% of 420,000 active; further: potency means the concentration at half of the fitted maximal effect; nearly all actives have a fitted effect of over 55% in size
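Cells were dispensed at 400 per well, compounds added by pin tool, plates incubated ≥48 hr at 37 °C, then CellTiter-Glo added for 30 min at room temperature before luminescence reading. Line: DT40 Tdp1-/- complemented with hTDP1; camptothecin omitted.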
HT1080 IDH1KD tx – kills HT-1080 cells with IDH1 knockdown; HT-1080 IDH1 knockdown viability, ATP luminescence, 48 h; 2% of 360,000 active; Potency, µM (doses to about 46.1 µM), without a hit: at the top dose activity, negative = toxicity, hits mostly cytotoxic;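 further: potency means the concentration at half of the fitted maximal effect; 0% = DMSO wells and -100% = cell-free medium wells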
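Knockdown cells (IDH1KD HT-1080) received compounds 2 h after plating at 750 cells/well and were kept 48 h at 37 °C in 5% FBS RPMI. A CellTiter-Glo luminescence read gave % activity for curve fitting.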
DT40 TDP1 CPT – DT40-hTDP1 cell growth loss with CPT; chicken DT40 Tdp1-/-;hTDP1 cells + 20 nM CPT, ATP luminescence, 48 h; Potency, µM (series often up to 46.2 µM), without a hit: top-dose activity change, negative = growth inhibition, most hits filed as inhibitors; 12% of 420,000 active; AID 686979; further: potency means the concentration at half of the fitted maximal effect; nearly all actives have a fitted effect of over 55% in size
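Chicken DT40 Tdp1-/- cells complemented with human TDP1, 400 cells/well, exposed to compounds plus 20 nM camptothecin for at least 48 h at 37 C; viability read as ATP content by CellTiter-Glo luminescence.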
HT1080NT lethal – kills 2HG-producing HT-1080-NT fibrosarcoma cells; 1.6% of 360,000 active; HT-1080-NT fibrosarcoma viability, CellTiter-Glo ATP luminescence, 48 h; Potency, µM (doses to about 46.1 µM), without a hit: top-dose activity, negative = less viability, usual class: cytotoxic;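 further: NT is the 2HG producing partner of a matched IDH1 knockdown line; potency means the concentration at half of the fitted maximal effect; 0% = DMSO-treated cells and -100% = media-only wells without cells; nearly all actives have a fitted effect of over 55% in size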
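HT-1080-NT; 750 cells/well; 5% FBS RPMI; 48 h compound, 37 degrees C; CellTiter-Glo luminescence; curve fitting and curve-class assignment.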
uPA generation – cell surface uPA generation inhibition; cell surface uPA generation assay, qHTS; Potency, µM (series often up to 38.3 µM), inactives show at the top dose activity change, negative = inhibition, most hits filed as inhibitors; 0.31% of 330,000 active; AID 540303; active means well fitted inhibition curve with a large enough effect; inconclusive means small, poorly fitted or top-dose-only effect; inactive means no such curve, though single readings can be large or run the other way; tested in mouse RAW 264.7 cells; further: potency means the concentration at half of the fitted maximal effect; nearly all actives have a fitted effect of over 55% in size
Starred values were filed as active, the others as inactive; ? = inconclusive; . = no result given; [ ] = remark or other dose. Hits are enriched below; roughly 19% of the tested compounds scored in any of these assays. Unless noted, the call rests on the fitted dose curve; in most records, active means well fitted curve in the direction sought with a large enough effect; inconclusive means small, poorly fitted or top-dose-only effect, or another doubt; inactive means no such curve, though single readings can be large; an effect the other way counts as inactive or inconclusive. Unless noted, on the % scale 0 is the no-effect control and ±100 the full control effect.

SMILES	IL1B secr inh	DT40 TDP1 no CPT	HT1080 IDH1KD tx	DT40 TDP1 CPT	HT1080NT lethal	uPA generation
C[C@@H](CSc1ccccc1)CN1CC[C@H](NC(=O)OCc2ccccc2)CCC1=O	15	10µM*	2%	?	-2%	8%
O=C(CN1C(=O)NC2(CCCC2)C1=O)NC(c1ccccc1)c1ccccc1	-82*	16µM*	-10%	?	-3%	1%
COC(=O)[C@@]1(Cc2ccc(F)cc2)[C@H]2c3cc(C(=O)N(C)C)n(Cc4ccc(C)c(F)c4F)c3C[C@H]2CN1C(=O)c1ccccc1	-75*	?	?	?	?	.
COC(=O)COc1ccc(S(=O)(=O)N2CCCCC2)cc1[N+](=O)[O-]	-17	-13%	9%	12%	16%	4%
O=C1[C@H]2[C@@H](c3ccccc3)N[C@]3(CCCN(Cc4ccc(Br)cc4)C3=O)[C@H]2C(=O)N1Cc1ccccc1	-20	23µM*	-23%	?	-26%	.
CN1CCN(C(=O)CCCN2C(=O)/C(=C/c3ccc(Cl)cc3)SC2=S)CC1	-4	12µM*	-13%	15µM*	1%[9.24 µM]	?
Cc1ccc(C)c(-n2c(N)c(C(N)=O)sc2=S)c1	2	2%	3%	-4%	15%	1%
COc1ccc(NC(=O)c2c(NCc3ccc(OC)c(OC)c3OC)sc3c2CCC3)c(OC)c1	.	15µM*	.	13µM*	.	.
CC[C@H]1C(=O)[C@@H](Cc2ccccc2)[C@@H]2CCN3C(=O)CCC[C@H]1[C@H]23	39	1%	11%	-12%	15%	-8%
CN(C(=O)C1CCCN(c2ncnc3c2nc2n3CCCCC2)C1)c1cccc(Cl)c1 (stereo not drawn)	-5	12µM*	?	13µM*	?	-6%
O=S(=O)(c1ccccc1Br)N1CCN(c2nc(-c3ccccc3)nc3ccccc23)CC1	.	14µM*	.	?	.	.
O=C(Nc1cccs1)Nc1c(F)cc(F)cc1Br	-14	23µM*	-8%	7.3µM*	1%	7%
O=C(CC(=O)c1cc(Cl)ccc1O)c1ccccc1	39	4.6µM*	?	2.3µM*	?	-29%
Cc1cccc(NS(=O)(=O)c2ccc3c(c2)n(C)c(=O)n3C)c1C	.	?	.	23µM*	.	.
COc1ccc(CN2CSC(=S)N(Cc3ccccc3)C2)cc1	-3	?	-3%	?	-8%	?
Cc1ccc(Cn2c(C(C)Nc3nc(-c4ccc(F)cc4)cs3)nc3cc(C(=O)NCCCO)ccc32)cc1 (stereo not drawn)	-8	?	-3%	?	-4%	-12%
O=[N+]([O-])c1ccc(S(=O)(=O)Nc2ccc(-c3ccccc3)cc2)cc1	-3	13µM*	-3%	?	-24%	.
COc1ccc(N2CCN(S(=O)(=O)CCNC(=O)C3CCCCC3)CC2)cc1	9	-1%	7%	?	30%	9%
Cc1cccc(N2CCN(C(=O)c3ccc4nc(-c5ccco5)c(-c5ccco5)nc4c3)CC2C)c1 (stereo not drawn)	?	18µM*	-20%	18µM*	1%	-9%
Cc1cc(C)c2ccccc2n1	.	1%	.	-2%	.	.
COc1cc2c(cc1OC)C(CC(=O)O)N(C(=O)Nc1cc(OC)c(OC)c(OC)c1)CC2 (stereo not drawn)	.	?	.	3.7µM*	.	.
CCN(CC)CCNC(=O)c1c(C)oc2ncnc(N3CCOCC3)c12	.	-5%	.	5%	.	.
CCOc1ccccc1C(=O)NC(C(=O)N(C)c1c(N)n(Cc2ccccc2)c(=O)[nH]c1=O)C(C)C (stereo not drawn)	13	-30%	-10%	-16%	0%	4%
